Screens from PubChem BioAssay.
The list is not random: actives were taken first. Their share in the collection is about 7.1%.
ATXN viability: viability counter-screen for ATXN expression inhibitors; Potency, µM (titrated, usually from 56.7 µM), actives largely listed as cytotoxic; hit rate 0.49% among 400,000; S2 cells (HEK-293 line with an ATXN2-luciferase reporter) viability, CellTiter-Fluor protease fluorescence, 24 h; further: nearly all actives have a fitted effect of over 40% in size
IL1B secr inh: inhibitors of inflammasome signaling (IL-1 beta secretion). THP-1 LPS/ATP IL-1B secretion, AlphaLISA, 16 h; active compounds read low. activity change, % at 57.5 µM. hit rate 4.7% among 360,000. AID 743279; in the data active means activity change below about -50%; inconclusive means mostly about -30% to -49%
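THP-1 cells pretreated 1 hr with compounds (up to 57.5 uM final), then stimulated with LPS (250 ng/mL final) plus ATP (1.25 mM final); secreted IL-1B measured by AlphaLISA after 16 hr, decreased signal indicating inhibition.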
PINK1 modulator: PINK1 expression modulation. PINK1 immunofluorescence, high-content cytometry, 24 h. Potency, µM (doses to about 76.6 µM), actives largely listed as activators. hit rate 0.2% among 410,000. AID 624263; active means well fitted activation curve with a large enough effect; inconclusive means small, poorly fitted or top-dose-only effect; cell line not stated here; further: nearly all actives have a fitted effect of over 65% in size
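Cells are seeded, rested 12 hours, then given compound at five concentrations or DMSO for 24 hours. After fixation, blocking and antibody staining, PINK1 amount and mitochondrial localization are scored; CCCP serves as control.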
ATXN2 expr inh: inhibitors of ATXN2 expression; Potency, µM (top dose mostly 57 µM), most hits filed as inhibitors; HEK-293 ATXN2-luciferase reporter, luminescence, 24 h; hit rate 0.72% among 360,000; further: nearly all actives have a fitted effect of over 55% in size
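qHTS (up to 57 uM final) was run with 24 h compound exposure of reporter cells at 37 °C. Each well was multiplexed: SteadyGlo luminescence measured ATXN2-luciferase expression after a fluorogenic Gly-Phe-AFC viability readout (25 uM final).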
SW480 rerep: inducers of DNA re-replication in SW480 colon cancer cells | SW480 DNA re-replication, Hoechst DNA content imaging, 48 h | Potency, µM (highest dose often 46.1 µM), actives largely listed as activators | hit rate 1.8% among 340,000; further: nearly all actives have a fitted effect of over 55% in size
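250 cells/well; 23 nL cpd via pin tool; 48 hr, 37 C, 5% CO2; Hoechst 40 min; imager read of total nuclear intensity, ex 405/em 500-530 nm.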
MCF10A rerep: induces DNA re-replication in MCF 10a normal breast cells | MCF 10A DNA re-replication, Hoechst nuclear intensity, 48 h | Potency, µM (highest dose often 46.1 µM), usual class: activators | hit rate 2.9% among 350,000; further: nearly all actives have a fitted effect of over 50% in size
Numbers stand for hits; 0 = inactive; ? = inconclusive; - = no result given; ! = not active in a repeat; [ ] = remark or other dose. Unless noted, the call rests on the fitted dose curve; in most records, active means well fitted curve in the direction sought with a large enough effect; inconclusive means small, poorly fitted or top-dose-only effect, or another doubt; inactive means no such curve, though single readings can be large; an effect the other way counts as inactive or inconclusive.

SMILES | ATXN viability | IL1B secr inh | PINK1 modulator | ATXN2 expr inh | SW480 rerep | MCF10A rerep
CCCCN(CCCC)S(=O)(=O)c1ccc(NS(=O)(=O)c2ccc(NC(C)=O)cc2)cc1 | 0 | 0 | ? | 0 | 0 | 15µM
CC(=O)Cc1nsc(NC(=O)c2ccc(-c3cc(C(F)(F)F)ccc3Cl)o2)n1 | 0 | 0 | 5.01µM | 0 | ? | 3.26µM
COc1cc(C(=O)Nc2nccs2)ccc1OCc1c(C)noc1C | 0 | 0 | 11µM | 0 | 0 | ?
CCOc1ccc(CCNC(=O)CN2C(=O)COc3ccc(S(=O)(=O)N4CCC(C)CC4)cc32)cc1 | 0 | - | 0 | 0 | - | -
CCOc1cc(C(=O)OCc2cc(=O)n3nc(C4CC4)sc3n2)cc(OCC)c1OCC | 0 | - | 0 | 0 | - | -
CCCCc1c(-c2ccc(OC)c(OC)c2)ncn1CCc1ccccc1OC | - | -50.9 | ? | ? | - | -
CCOC(=O)N1CCN(C/C(C)=C/c2ccccc2)CC1 | 0 | 0 | 0 | 0 | 0 | 0
Nc1ncnc(Oc2ccccc2F)c1[N+](=O)[O-] | 0 | -89.0 | 0 | 0 | 0 | 0
CCOC(=O)c1cccc(-n2c(C)cc(C=O)c2C)c1 | 0 | 0 | 0 | 0 | 0 | 0
Cc1ccccc1NC(=O)COC(=O)c1ccccc1OCC(=O)Nc1ccc(Br)cc1 | - | - | 0 | - | - | -
CCc1ccccc1N(C)S(=O)(=O)c1ccc2c(c1)C(C)(C)C(=O)N2C | 0 | - | 0 | 0 | - | -
O=C(/C=C/c1cn(CC(O)CN2CCCCC2)c2ccccc12)c1ccccc1 (centres undefined) | - | -87 | 0 | 0 | 21µM | 21µM
O=C(CN1C(=O)NC2(CCCC2)C1=O)NCc1ccc(Cl)cc1 | 0 | -51 | 0 | 0 | 0 | 0
O=c1[nH]c(COc2ccccc2)nc2ccccc12 | ? | 0 | 0 | - | ? | ?
CC1CCCCN1S(=O)(=O)c1ccc(N(C(=O)c2cnccn2)C(C(=O)NC2CCCCC2)c2cccs2)cc1 (centres undefined) | 0 | -63 | 0 | 0 | 0 | 0
Cc1ccc2[nH]c(=O)c(CN(CCc3ccccc3)C(c3nnnn3Cc3ccco3)C(C)C)cc2c1 (centres undefined) | ? | -90.8 | 0 | ? | ? | ?
Cc1c(N)cccc1C(F)(F)F | 0 | - | - | 0 | - | -
O=S1(=O)N[C@@H](Cc2ccccc2)COc2cccc(N3CCN(Cc4ccccc4F)CC3)c21 | 28µM | 0 | 0 | ? | - | -
O=S1(=O)c2ccccc2N(Cc2cccc(F)c2)c2ccccc21 | 0 | - | 0 | 0 | - | -
Nc1nc2nc(-c3ccc(OCc4ccccc4)cc3)cc(C(F)(F)F)n2n1 | 0 | 0 | 0 | 0 | ? | ?
N#Cc1c(-c2ccc3c(c2)OCO3)csc1N | ? | -60 | 0 | 0 | 0 | 0
C=C1[C@@H](O)[C@@H]2O[C@]3(CC[C@H](/C=C/[C@@H](C)[C@@H]4CC(C)=CC5(O[C@H](C[C@@](C)(O)C(=O)OC)CC[C@H]5O)O4)O3)CC[C@H]2O[C@@H]1[C@@H](O)C[C@H](C)[C@H]1OC2(CCCCO2)CC[C@H]1C (some centres undefined) | ? | 0 | 0 | ? | ? | ?
Oc1ccc(Cl)cc1CN1CCOc2c(O)cc(-c3nc4ccccc4s3)cc2C1 | ? | - | 0 | - | - | -
Cc1ccc(NC(=O)C2CCCN(C(=O)c3ccc(Cl)cc3)C2)cc1 (centres undefined) | 0 | 0 | 0 | 0 | 0 | 0
Cc1cccc(NC(=O)c2oc3ccc(S(=O)(=O)N4CCC5(CC4)OCCO5)cc3c2C)c1C | - | - | 0 | - | - | -
SMILES | ATXN viability | IL1B secr inh | PINK1 modulator | ATXN2 expr inh | SW480 rerep | MCF10A rerep
Cc1ccc(NC(=O)C2=C(c3ccccc3)S(=O)(=O)CCS2(=O)=O)cc1 | 11µM | -104 | 0 | ? | 2.1µM | ?
CCN(CC)CCn1c(NC(=O)c2ccc(C(F)(F)F)cc2)nc2ccccc21 | 0 | 0 | 0 | 0 | 0 | 20.6µM
CC(C)CCNC(=O)[C@@H](c1ccccc1)N1Cc2ccccc2C1=O | 0 | - | 0 | 0 | - | -
C[C@H](CO)N1C[C@H](C)[C@@H](CN(C)CC2CCCCC2)Oc2c(NC(=O)Cc3ccccc3)cccc2C1=O | 32µM | -70 | 0 | ? | ? | ?
Cc1ccc(S(=O)(=O)N/N=C\c2ccc([N+](=O)[O-])o2)cc1 | 0 | -60.4 | 0 | 0 | 0 | ?
COc1ccc(CCNCC(O)COc2cccc(Br)c2)cc1OC (centres undefined) | 0 | -61 | 0 | 0 | 0 | 0
O=C(CC(c1ccccc1)c1ccccc1O)NCCc1ccccc1 (centres undefined) | 0 | -51.2 | 0 | 0 | 0 | 0
O=Nc1c(O)n(Cc2ccc(Cl)cc2)c2ccccc12 | 0 | -87.8 | 0 | 0 | 0 | ?
CC(=O)c1ccc(NC(=O)Cn2c(-n3nc(C)cc3C)nc(C)c(C)c2=O)cc1 | - | - | 0 | - | - | -
O=C(Nc1cc(F)ccc1F)C1CCN(C(=O)c2cnn(-c3ccccc3)c2-n2cccc2)CC1 | ? | - | 0 | 0 | - | -
COc1ccc(/C=C2\SC(=S)N(C(C)C(=O)NC3C=CS(=O)(=O)C3)C2=O)cc1 (centres undefined) | 0 | -61 | 0 | 0 | ? | ?
O=C(NCCCN1CCN(c2ccc(F)cc2)CC1)c1cnn(-c2ccc(F)cc2)c1-n1cccc1 | ? | - | 0 | ? | - | -
Cc1ccc2nc(-c3ccccc3)nn2c1 | 0 | 0 | 0 | 3.2µM | 0 | 0
Cc1cc(/C=C2/C(=N)N3C(=NC2=O)SN=C3S(C)(=O)=O)c(C)n1-c1ccc(F)cc1 | ? | 0 | 0 | - | 0 | 20.6µM
CCOC(=O)c1cnc2ccc(OCC)cc2c1N1CCN(c2ccccc2OC)CC1 | ? | -55.1 | 0 | 0 | 0 | 18.4µM
Cc1cccn2c(=O)c3cc(C#N)c(=NC(=O)c4ccccc4)n(Cc4ccco4)c3nc12 | 0 | -76.4! | 0 | 0 | 7.31µM | 2.31µM
Cc1cccc(-n2c(CCc3ccccc3)nnc2SCC(=O)c2ccccc2)c1 | ? | -86 | 0 | ? | 0 | ?
CCOCCCn1c(=NC(=O)c2cccs2)c(C#N)cc2c(=O)n3cccc(C)c3nc21 | 0 | 0 | 0 | - | ? | 9.2µM
CC1(Cc2cccc(C(F)(F)F)c2)C(=O)Nc2ccc(-c3ccc(F)c(Cl)c3)cc21 (centres undefined) | - | -69.8 | 0 | ? | - | -
CN(C)CCCN(C(=O)c1ccc2c(c1)CCCC2)c1nc2cc3c(cc2s1)OCO3 | 0 | -86.2 | 0 | ? | ? | 16.4µM
Cc1ccc(/C=C2\Sc3ccccc3C2=O)s1 | ? | 0 | 0 | 0 | 0 | 23µM
CCc1ccc(NC(=O)C2CCCN(S(=O)(=O)c3cccc4nsnc34)C2)cc1 (centres undefined) | 0 | - | 0 | 0 | - | -
CCCCc1ccc(CC(=O)NO)cc1 | - | - | 0 | - | - | -
Cc1ccc2[nH]c3c(NCCN4CCOCC4)ncnc3c2c1 | 0 | 0 | 0 | 0 | 0 | 0
